SMILES strings stand for the structures. Inconclusive results are not listed. Calls of active or inactive are those of the source. Calls follow the shape of the dose curve; as a rule, active = well fitted inhibition curve with a large enough effect; inconclusive = small, poorly fitted or top-dose-only effect; inactive = flat fitted curve, though single readings scatter.

Sequence of Luciferin 4-monooxygenase (Photinus pyralis) (P08659 whole entry, looked up): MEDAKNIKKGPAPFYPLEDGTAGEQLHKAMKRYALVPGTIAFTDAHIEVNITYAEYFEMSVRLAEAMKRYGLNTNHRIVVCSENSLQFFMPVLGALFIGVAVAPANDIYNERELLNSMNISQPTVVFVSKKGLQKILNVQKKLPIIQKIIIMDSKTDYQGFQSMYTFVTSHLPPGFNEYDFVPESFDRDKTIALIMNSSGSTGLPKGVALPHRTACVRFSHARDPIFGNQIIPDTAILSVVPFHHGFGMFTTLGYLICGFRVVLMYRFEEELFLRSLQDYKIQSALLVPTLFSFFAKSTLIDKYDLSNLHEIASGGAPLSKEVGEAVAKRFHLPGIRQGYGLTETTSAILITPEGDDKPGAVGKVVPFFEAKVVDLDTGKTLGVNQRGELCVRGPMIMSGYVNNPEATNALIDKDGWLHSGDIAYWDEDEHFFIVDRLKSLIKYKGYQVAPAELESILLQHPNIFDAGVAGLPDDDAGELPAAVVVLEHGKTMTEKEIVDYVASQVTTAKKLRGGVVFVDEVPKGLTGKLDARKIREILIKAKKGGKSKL

The target of this test is Luciferin 4-monooxygenase (Photinus pyralis) (UniProt P08659). Briefly: FLuc inhibitory activity for the follow-up compounds in a biochemical assay with Km concentrations of substrate and 500microM CoASH. Particulars: purified FLuc, Km substrates + 500 uM CoASH, luminescence; series mostly up to 57.5 µM; activity change, negative = inhibition: at the top concentration. The text has this:
NCGC Assay Overview: Firefly (Photinus pyralis) luciferase is one of the most commonly used transcriptional reporters. It is considered one of the more dynamically responsive reporters - that is, responsive to changes in reporter transcription - as it requires no post-translational modifications and is enzymatically active directly after protein synthesis (Wood, 1998). With no endogenous expression in mammalian cells and without the requirement of external excitation, it offers very little background signal, thus generally providing excellent signal to background for most assays. Previous profiling work to determine the prevalence of compounds that affect FLuc enzymatic activity (PubChem AID 411) identified that ~3% of the MLSMR library (then at ~72K) inhibited FLuc. […] Of the compounds identified in this profile that inhibited FLuc, 151 compounds were selected for further analysis, in an effort to better understand their mode of inhibiting FLuc. The assay described here was to determine the activity of the compounds in an FLuc assay that contained KM concentrations of substrates and 500uM CoASH.
NCGC Assay Protocol Summary: Reagents: 50mM Tris acetate, pH 7.5; 10mM Mg acetate; 10uM D-luciferin (Sigma #L9504); 10uM ATP; 0.01% Tween-20; 0.05% BSA; 10nM P. pyralis luciferase (Sigma #L9506); 500 uM CoASH Control compounds used were two known firefly luciferase inhibitors (3-(5-(3-chlorophenyl)-1,2,4-oxadiazol-3-yl)benzoic acid and 5-(2-fluorophenyl)-3-phenyl-1,2,4-oxadiazole), and DMSO. Three microliters containing firefly luciferase substrates in buffer (final concentrations: 50mM Tris acetate, pH 7.5, 10mM Mg acetate, 0.01% Tween-20, 0.05% BSA, 10uM D-luciferin, 10uM ATP, and 500 uM CoASH) are dispensed into each well of a Greiner white, solid-bottom 1536-well format plate using a flying reagent dispenser (FRD). These assay plates were then treated with 23nL of compound or DMSO using a Kalypsys pin tool, which allows for delivery of a 12-point intraplate titration of each compound to the assay plate (quantitative HTS), with a final compound concentrations ranging from approximately ~60uM to 0.3nM. One microliter of firefly luciferase in 500mM Tris-acetate buffer was then delivered by FRD to each well for a final enzyme concentration of 10nM. Luciferase activity was then measured using a ViewLux CCD imager (PerkinElmer), with an average exposure time of 2-30 seconds (2X binning, medium/high gain).
As to `O=C(Nc1ccccc1-c1nc2ccccc2s1)c1ccc(Br)o1`, the “activity change, negative = inhibition” value was -3.85% (inactive). For `COc1ccc2nc(NC(=O)c3ccc([N+](=O)[O-])o3)sc2c1`, the Potency was 1.16 µM (active). `COc1ccc2nc(NC(=O)c3ccco3)sc2c1`: the Potency was 0.291 µM (active). The same measure, in the same setting: for `O=C(Nc1ccccc1C(=O)O)c1ccc(NC(=O)C2CCCCC2)cc1` the value was 5.17 µM (active). Still for that read-out and setting: for `O=C(Nc1ccccc1C(=O)O)c1cccc(NC(=O)c2ccccc2Br)c1` the value was 14.6 µM (active). On to `Cc1ccc(C(=O)Nc2ccc(C(=O)O)cc2)cc1S(=O)(=O)Nc1ccccc1`, for which the “activity change, negative = inhibition” value is -17.2% (inactive). On to `O=C(Cc1ccccc1)Nc1ccccc1C(=O)Nc1ccc(C(=O)O)cc1`, for which the “activity change, negative = inhibition” value was -13.8% (inactive). With `Nc1ccc(C(=O)Nc2ccccc2C(=O)O)cc1`, the Potency was 3.26 µM (active). `Cc1ccc(C(=O)Nc2cccc(C(=O)O)c2)cc1S(=O)(=O)N1CCOCC1`: the Potency is 20.6 µM (active). Still for that read-out and setting: for `CCOc1ccc2nc(NC(=O)c3ccccn3)sc2c1` the value was 0.163 µM (active).

Consider `COc1ccccc1C(=O)Nc1ccc(C(=O)O)cc1`, for which the “activity change, negative = inhibition” value is -27.9% (inactive). In the case of `Cc1ccc(C(=O)Nc2ccc(C(=O)O)cc2)cc1S(=O)(=O)NCc1ccccc1`, the “activity change, negative = inhibition” value was -14.4% (inactive). On to `Cc1ccc2sc(-c3ccc(NC(=O)c4cc(-n5cnnc5)ccc4Cl)cc3)nc2c1`, for which the Potency is 1.63 µM (active). As to `O=C(Nc1ccccc1C(=O)O)c1ccc(NC(=O)C2CCCO2)cc1` (stereo not given), the Potency was 5.8 µM (active). The same measure, in the same setting: for `O=C(Nc1ccccc1C(=O)O)c1cccc(NC(=O)c2ccc(Br)o2)c1` the value was 10.3 µM (active). For the molecule `CCCC(=O)Nc1nc2ccc(OCC)cc2s1`, the Potency is 10.3 µM (active). Turning to `CCOc1ccc2nc(NC(=O)c3cccnc3)sc2c1`, the Potency is 1.3 µM (active).

Regarding `Cc1ccc(C(=O)O/N=C(\N)c2ccccn2)c(Cl)c1`, the Potency is 0.0046 µM (active). Same read-out and setting: for `COc1ccc2nc(NC(=O)c3ccc(NS(=O)(=O)c4cccs4)cc3)sc2c1` the value was 2.59 µM (active). In the case of `Nc1ccc(-c2nc3ccc(N)cc3s2)cc1`, the Potency is 0.116 µM (active).

Regarding `Cc1c(NC(=O)c2cccs2)cccc1-c1nc2ccccc2s1`, the Potency was 3.26 µM (active).

As for `COc1ccc2nc(NC(=O)CCc3ccc(OC)c(OC)c3)sc2c1`, the “activity change, negative = inhibition” value is -17.3% (inactive).

With `COc1ccc2nc(NC(=O)c3ccc(S(=O)(=O)N4CCCC(C)C4)cc3)sc2c1` (stereo not given), the “activity change, negative = inhibition” value is -6.31% (inactive). With `COc1cccc(-c2nc3ccccc3s2)c1`, the Potency was 0.517 µM (active). Still for that read-out and setting: for `COc1ccc(C(=O)Nc2nc3ccc(OC)cc3s2)cc1` the value was 0.58 µM (active).

On to `Cc1c(C)c2ccc(OCC(=O)Nc3ccccn3)c(C)c2oc1=O`, for which the Potency was 0.0041 µM (active).

As to `CC(=O)Oc1ccc(C(=O)Nc2ccccc2C(=O)Nc2ccc(C(=O)O)cc2)cc1`, the Potency was 1.46 µM (active). The same measure, in the same setting: for `COc1ccc(C(=O)Nc2ccccc2C(=O)Nc2ccccc2C(=O)O)cc1` the value was 0.116 µM (active). On the same count and under the same terms, for `CC(=O)Oc1ccc(C(=O)Nc2ccccc2C(=O)Nc2cccc(C(=O)O)c2)cc1` the value was 2.59 µM (active); for `O=C(O)c1cccc(NC(=O)c2ccc(COc3ccc(Cl)cc3)cc2)c1`, 18.3 µM (active). For the molecule `O=C(Cc1ccccc1)Nc1ccc(C(=O)Nc2ccccc2C(=O)O)cc1`, the Potency is 9.19 µM (active). The same measure, in the same setting: for `COc1cc(OC)cc(-c2nc3ccccc3s2)c1` the value was 3.66 µM (active). Consider `Nc1ccc(-c2nc3cc(N)ccc3s2)cc1`, for which the Potency is 0.259 µM (active). For the molecule `CC(=O)Nc1cccc(-c2nc3ccccc3s2)c1C`, the Potency is 13 µM (active). For `O=C(Nc1ccccc1-c1nc2ccccc2s1)c1cccnc1`, the “activity change, negative = inhibition” value was -9.13% (inactive). For `O=C(Nc1ccccc1C(=O)O)c1ccc(Cl)c(S(=O)(=O)N2CCOCC2)c1`, the Potency is 5.8 µM (active).

In the case of `O=C(O)c1ccccc1NC(=O)c1ccccc1Nc1ccccc1`, the Potency was 9.19 µM (active). On the same count and under the same terms, for `Nc1ccc(-c2nc3ccc(C(=O)O)cc3s2)cc1` the value was 0.146 µM (active); for `Nc1ccc2nc(-c3ccc(O)cc3)sc2c1`, 0.146 µM (active). The same measure, in the same setting: for `O=C(Nc1ccccc1C(=O)O)c1ccc(NC(=O)C2CC2)cc1` the value was 0.73 µM (active).

(Values after PubChem BioAssay AID602358 (National Center for Advancing Translational Sciences (NCATS), 2012).)
